SMILES strings stand for the structures. Records with an inconclusive call do not appear. For part of these data: Results with a measured potency or affinity are listed apart. Activity calls are given as the source filed them. Cut-off read from the data, not from the text of the source: active = fluorescence slope change above about 50%; inconclusive = mostly about 31% to 49%; inactive = weaker than that.

The record followed here is PubChem BioAssay.

In test [1] the target is ATP-dependent translocase ABCB1 (Homo sapiens) (UniProt P08183). Put plainly: MDR1 (ABCB1) efflux transporter inhibition, cell-based (AID 377). The settings on record: MDR1-expressing cells, fluorescent substrate accumulation slope; stronger effect = higher value; concentration not given here.
ATP-dependent translocase ABCB1 (Homo sapiens), sequence (P08183 whole entry, looked up): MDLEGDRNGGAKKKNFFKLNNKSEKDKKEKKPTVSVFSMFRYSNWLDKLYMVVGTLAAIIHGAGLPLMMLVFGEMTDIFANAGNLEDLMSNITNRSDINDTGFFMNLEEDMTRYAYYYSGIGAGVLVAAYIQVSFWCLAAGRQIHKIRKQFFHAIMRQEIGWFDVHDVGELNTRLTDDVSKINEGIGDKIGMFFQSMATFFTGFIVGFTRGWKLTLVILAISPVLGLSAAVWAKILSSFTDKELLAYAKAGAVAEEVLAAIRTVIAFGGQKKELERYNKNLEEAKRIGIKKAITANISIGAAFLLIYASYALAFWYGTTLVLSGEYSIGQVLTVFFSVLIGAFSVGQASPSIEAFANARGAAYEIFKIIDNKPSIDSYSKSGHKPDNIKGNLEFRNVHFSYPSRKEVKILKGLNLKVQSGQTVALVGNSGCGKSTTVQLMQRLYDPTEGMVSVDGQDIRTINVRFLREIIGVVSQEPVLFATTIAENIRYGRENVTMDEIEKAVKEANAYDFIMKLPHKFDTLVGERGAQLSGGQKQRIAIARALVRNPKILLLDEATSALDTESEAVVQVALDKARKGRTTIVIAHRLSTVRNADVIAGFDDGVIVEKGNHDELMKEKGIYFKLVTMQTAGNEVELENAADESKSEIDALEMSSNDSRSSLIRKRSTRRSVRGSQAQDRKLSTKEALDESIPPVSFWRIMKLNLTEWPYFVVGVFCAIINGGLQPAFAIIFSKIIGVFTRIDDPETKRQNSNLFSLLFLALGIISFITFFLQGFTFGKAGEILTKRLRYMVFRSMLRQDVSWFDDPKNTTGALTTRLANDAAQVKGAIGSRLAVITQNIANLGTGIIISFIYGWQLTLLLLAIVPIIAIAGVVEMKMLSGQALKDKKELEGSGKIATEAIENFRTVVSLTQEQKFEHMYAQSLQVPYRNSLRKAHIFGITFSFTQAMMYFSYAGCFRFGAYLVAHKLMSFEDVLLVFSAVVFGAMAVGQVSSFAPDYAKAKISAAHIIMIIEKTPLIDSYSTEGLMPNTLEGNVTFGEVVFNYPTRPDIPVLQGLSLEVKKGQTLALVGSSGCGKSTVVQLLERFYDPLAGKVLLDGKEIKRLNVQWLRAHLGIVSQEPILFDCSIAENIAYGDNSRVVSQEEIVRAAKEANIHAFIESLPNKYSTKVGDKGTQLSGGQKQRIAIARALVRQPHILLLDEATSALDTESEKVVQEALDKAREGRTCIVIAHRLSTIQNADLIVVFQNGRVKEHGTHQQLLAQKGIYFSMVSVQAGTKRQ
Test [2] can be described thus: polyglutamine-triggered caspase-3 activation inhibitors, cell-based (AID 1583). The conditions noted are these: polyglutamine-induced caspase-3 activation, cell assay; stronger effect = higher value;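 tested at 10 µM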.
Test [3] in a line: suppressors of polyQ aggregation in yeast, 75Q-TubU reporter (AID 1593). The conditions noted are these: Yeast 75Q polyglutamine aggregation reporter.
Test [4] can be described thus: rescue of polyQ-huntingtin neuronal dysfunction in worms, whole organism, C. elegans mechanosensory neurons, N-terminal huntingtin (AID 1599). The settings on record: touch response, stronger effect = higher value.
Test [5] is described as follows: inhibitors of mitochondrial cytochrome c release, biochemical, purified mitochondria (AID 1603).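 Note: mouse liver mitochondria challenged with calcium chloride; signal normalized to the plate average as 100%.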 The conditions noted are these: stronger effect = lower value.
The nature of test [6]: inhibitors of polyQ protein aggregation (AID 1604). The settings on record: polyglutamine-induced protein aggregation inhibition assay; stronger effect = higher value; tested at 2.5 µM.

As usually defined, the inhibition is the relative decrease from the control value, in per cent. Take `Clc1ccccc1C(c1ccccc1)(c1ccccc1)n1ccnc1`: in test [1], the fluorescence slope change was 67.9% (active). Moreover, the inhibition in test [2] stood at 60.7%. Besides, the score in test [3] was 0.26. This compound showed a rescue above control in test [4] of -7. For the same compound, the cytochrome c release ratio in test [5] is 4.6. Further, the inhibition of aggregation in test [6] came to 41.7%.

As for `NS(=O)(=O)c1cc(C(=O)O)c(NCc2ccco2)cc1Cl`, the fluorescence slope change in test [1] is 19.9% (inactive). The inhibition in test [2] turned out to be 10.9%. In test [3], the score is 1.37. Moreover, the rescue above control in test [4] was -8.35. The cytochrome c release ratio in test [5] amounted to 0.82. For the same compound, in test [6], the inhibition of aggregation was 3.24%.

`CN1CCOC(c2ccccc2)c2ccccc2C1` (stereo unspecified): the fluorescence slope change in test [1] is 5.9% (inactive). The inhibition in test [2] was 4.24%. For the same compound, in test [3], the score was 1.08. This compound also registered a rescue above control in test [4] of -6.88. Further, in test [5], the cytochrome c release ratio worked out at 0.83. Moreover, the inhibition of aggregation in test [6] came to 74.7%.

Regarding `Nc1cc(-c2ccncc2)c[nH]c1=O`, in test [1], the fluorescence slope change is 8.3% (inactive). Moreover, the inhibition in test [2] was -0.86%. The score in test [3] was 1.14. The rescue above control in test [4] worked out at 4.19. Besides, the cytochrome c release ratio in test [5] came out at 0.91. Besides, the inhibition of aggregation in test [6] was 17.8%.

With `CC(=O)OCC1=C(C(=O)O)N2C(=O)[C@@H](NC(=O)Cc3cccs3)[C@H]2SC1`, the fluorescence slope change in test [1] is 2.1% (inactive). The inhibition in test [2] came out at 11.1%. This compound registered a score in test [3] of 1.29. The same compound displayed a rescue above control in test [4] of -1.7. Besides, the cytochrome c release ratio in test [5] is 0.78. Further, the inhibition of aggregation in test [6] was -17.5%.

For `CCn1cc(C(=O)O)c(=O)c2cc(F)c(N3CCNCC3)nc21`, in test [1], the fluorescence slope change was 3.6% (inactive). Besides, the inhibition in test [2] was -8.5%. Besides, the score in test [3] stood at 1.5. Further, in test [4], the rescue above control turned out to be 0.62. In addition, the cytochrome c release ratio in test [5] stood at 0.92. For the same compound, the inhibition of aggregation in test [6] is -1.85%.

As for `Cc1ccccc1N1C(=O)c2cc(S(N)(=O)=O)c(Cl)cc2NC1C` (stereo unspecified), the fluorescence slope change in test [1] is 79.4% (active). Further, the inhibition in test [2] turned out to be 19.1%. Further, the score in test [3] worked out at 1.21. The rescue above control in test [4] was found to be 6.73. For the same compound, in test [5], the cytochrome c release ratio was 0.86. Moreover, the inhibition of aggregation in test [6] was found to be 4.55%.

For `CN1CCC(OC(c2ccccc2)c2ccccc2)CC1`, in test [1], the fluorescence slope change is 7.9% (inactive). Besides, in test [2], the inhibition was -34.9%. The compound further registered a score in test [3] of 1.74. The compound further registered a rescue above control in test [4] of -9.83. Also, the cytochrome c release ratio in test [5] was found to be 1.09. Moreover, the inhibition of aggregation in test [6] worked out at 81.6%.

Consider `CCOc1ccc(Cc2nccc3cc(OCC)c(OCC)cc23)cc1OCC`, for which the fluorescence slope change in test [1] is 86.8% (active). The inhibition in test [2] was 34.8%. Moreover, the score in test [3] was 1.54. In test [4], this compound gave a rescue above control of -2.91. Besides, in test [5], the cytochrome c release ratio came out at 1.13. Besides, in test [6], the inhibition of aggregation is -10.6%.

Consider `NNc1nncc2ccccc12`, for which the fluorescence slope change in test [1] was 71.4% (active). The inhibition in test [2] came out at 24%. Also, the score in test [3] turned out to be 1.45. For the same compound, in test [4], the rescue above control was -2.16. Moreover, the cytochrome c release ratio in test [5] was found to be 0.9. Besides, the inhibition of aggregation in test [6] was -30.3%.

As to `CC(C)(Oc1ccc(Cl)cc1)C(=O)O`, the fluorescence slope change in test [1] was 21.7% (inactive). In addition, the inhibition in test [2] was 17.7%. The score in test [3] is 1.27. The rescue above control in test [4] came out at 11.6. The cytochrome c release ratio in test [5] came out at 1.13. In addition, in test [6], the inhibition of aggregation worked out at 38.2%.
